# Assay results reported in PubChem BioAssay (EPA / NIEHS).
# The source made the active and inactive calls. How the source made its calls: active means hit-call score of the fitted dose curve at least 0.9, where 1 is the maximum; inactive means score below 0.9.
# Columns and labels:
# [1] = target: CCAAT/enhancer-binding protein beta (Homo sapiens) (UniProt P17676); assay: ATG_C_EBP_CIS: Attagene CIS-FACTORIAL HepG2 Assay for human CCAAT/Enhancer Binding Protein (C/EBP) beta (AID 2282927); details: HepG2 Attagene cis-factorial transcription factor reporter; actives raise or lower the signal
# How it was run: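 RT-PCR/capillary electrophoresis fluorescence of reporter mRNA, 24 h post-dose, in HepG2 cells carrying transfected cis-promoter reporter units. Bidirectional curve fitting against DMSO baseline captures gain or loss of signal.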
# [2] = ATG_DR4_LXR_CIS: Attagene CIS-FACTORIAL HepG2 Assay for human Liver X Receptor (LXR), DR4 submotif (AID 2282929); details: HepG2 Attagene DR4 cis-reporter, mRNA transcription; actives raise or lower the signal
# How it was run: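 The endpoint is DR4-element-driven reporter transcripts after 24 h chemical exposure of transfected HepG2 cells. These were measured via RT-PCR and capillary electrophoresis, and gain or loss of signal was fitted relative to DMSO controls.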
# [3] = target: Aryl hydrocarbon receptor (Homo sapiens) (UniProt P35869); assay: ATG_Ahr_CIS: Attagene CIS-FACTORIAL HepG2 Assay for human Aryl Hydrocarbon Receptor (Ahr) (AID 2282930); details: HepG2 AhR cis-factorial reporter transcription; actives raise or lower the signal
# How it was run: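 HepG2 cells transiently transfected with cis-element-driven multiplexed reporter transcription units; endogenous transcription factor activity measured as reporter mRNA 24 h after dosing. RT-PCR, 6-FAM labelling, HpaI digestion, capillary electrophoresis; bidirectional fitting versus DMSO baseline.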
# [4] = ATG_AP_1_CIS: Attagene CIS-FACTORIAL HepG2 Assay for human Activator Protein 1 (AP-1) (AID 2282931); details: HepG2 Attagene cis-factorial AP-1 reporter mRNA; actives raise or lower the signal
# How it was run: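 Readout is reporter transcript level from endogenous transcription factor activity, quantified by RT-PCR with fluorescent primer extension and capillary electrophoresis. Transiently transfected HepG2 cells, 24 h exposure. Curves fitted both directions versus DMSO.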
# [5] = ATG_AP_2_CIS: Attagene CIS-FACTORIAL HepG2 Assay for human Activator Protein 2 (AP-2) (AID 2282932); details: HepG2 AP-2 cis-reporter, Attagene transcription factor profiling; actives raise or lower the signal
# How it was run: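 Bidirectional curve fitting against DMSO was applied to reporter mRNA signals from HepG2 cells 24 h after dosing. Cis-promoter reporter units, transiently transfected, were read by RT-PCR plus capillary electrophoresis.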
# [6] = ATG_BRE_CIS: Attagene CIS-FACTORIAL HepG2 Assay for human Bone Morphogenetic Protein (BMP) Response Element (BRE) (AID 2282933); details: HepG2 BMP response element reporter, Attagene transcription factor profiling; actives raise or lower the signal
# How it was run: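 After a 24 h chemical treatment, transiently transfected HepG2 cells were lysed for RNA; reporter transcripts were quantified by fluorescent RT-PCR and capillary electrophoresis, normalised to DMSO.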
# [7] = target: Retinoic acid receptor alpha (Homo sapiens) (UniProt P10276); assay: ATG_DR5_RAR_CIS: Attagene CIS-FACTORIAL HepG2 Assay for human Retinoic Acid Receptor Alpha (RARE), DR5 submotif (AID 2282934); details: HepG2 Attagene cis-factorial RARE DR5 reporter, mRNA; actives raise or lower the signal
# How it was run: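 HepG2 cells transiently transfected with multiplexed reporter units under cis (DR5 RARE) promoters, so endogenous transcription factor activity is measured. After 24 h compound exposure, reporter mRNA is quantified by RT-PCR with fluorescent labelling and capillary electrophoresis; bidirectional fitting versus DMSO.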
# [8] = target: Transcription factor E2F1 (Homo sapiens) (UniProt Q01094); assay: ATG_E2F_CIS: Attagene CIS-FACTORIAL HepG2 Assay for human E2F Transcription Factor 1 (AID 2282935); details: HepG2 Attagene cis-reporter, E2F reporter RNA transcripts; actives raise or lower the signal
# How it was run: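 Multiplexed cis-reporter assay: HepG2, transient transfection, 24 h dosing, mRNA quantitation by labeled RT-PCR and CE.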
# [9] = ATG_E_Box_CIS: Attagene CIS-FACTORIAL HepG2 Assay for human Enhancer Box (E-box) (AID 2282936); details: HepG2 E-box cis-reporter transcription, actives raise or lower the signal
# How it was run: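 Multiplexed CIS reporter system in transiently transfected HepG2 cells measures native transcription factor activity. Reporter RNA after 24 h exposure is profiled by RT-PCR-capillary electrophoresis.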
# Retinoic acid receptor alpha (Homo sapiens), sequence (P10276 whole entry, looked up): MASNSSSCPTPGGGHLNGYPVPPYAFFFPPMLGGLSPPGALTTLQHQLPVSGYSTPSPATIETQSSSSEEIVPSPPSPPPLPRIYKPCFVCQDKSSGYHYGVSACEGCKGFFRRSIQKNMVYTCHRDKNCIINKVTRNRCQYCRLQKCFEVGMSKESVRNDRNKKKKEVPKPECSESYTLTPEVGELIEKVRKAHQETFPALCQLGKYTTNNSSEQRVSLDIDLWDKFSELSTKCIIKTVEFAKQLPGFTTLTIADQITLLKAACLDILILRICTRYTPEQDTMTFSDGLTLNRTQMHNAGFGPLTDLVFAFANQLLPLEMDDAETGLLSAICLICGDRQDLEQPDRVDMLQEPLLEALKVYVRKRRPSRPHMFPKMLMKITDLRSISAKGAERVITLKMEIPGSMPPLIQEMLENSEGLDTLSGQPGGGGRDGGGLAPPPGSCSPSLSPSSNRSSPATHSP
# Transcription factor E2F1 (Homo sapiens), sequence (Q01094 whole entry, looked up): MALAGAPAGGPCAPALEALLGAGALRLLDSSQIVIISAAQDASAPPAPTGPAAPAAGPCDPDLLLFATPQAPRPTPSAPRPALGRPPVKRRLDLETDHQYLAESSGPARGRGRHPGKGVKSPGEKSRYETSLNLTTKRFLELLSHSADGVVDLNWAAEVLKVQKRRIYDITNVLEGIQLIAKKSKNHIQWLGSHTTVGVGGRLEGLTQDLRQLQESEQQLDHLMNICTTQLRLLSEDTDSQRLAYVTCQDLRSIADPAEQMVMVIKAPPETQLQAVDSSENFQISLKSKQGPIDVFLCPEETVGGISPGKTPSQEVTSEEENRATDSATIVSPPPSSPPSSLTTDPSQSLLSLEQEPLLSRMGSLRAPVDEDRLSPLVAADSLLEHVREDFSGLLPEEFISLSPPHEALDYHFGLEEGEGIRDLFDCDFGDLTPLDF
# Aryl hydrocarbon receptor (Homo sapiens), sequence (P35869 whole entry, looked up): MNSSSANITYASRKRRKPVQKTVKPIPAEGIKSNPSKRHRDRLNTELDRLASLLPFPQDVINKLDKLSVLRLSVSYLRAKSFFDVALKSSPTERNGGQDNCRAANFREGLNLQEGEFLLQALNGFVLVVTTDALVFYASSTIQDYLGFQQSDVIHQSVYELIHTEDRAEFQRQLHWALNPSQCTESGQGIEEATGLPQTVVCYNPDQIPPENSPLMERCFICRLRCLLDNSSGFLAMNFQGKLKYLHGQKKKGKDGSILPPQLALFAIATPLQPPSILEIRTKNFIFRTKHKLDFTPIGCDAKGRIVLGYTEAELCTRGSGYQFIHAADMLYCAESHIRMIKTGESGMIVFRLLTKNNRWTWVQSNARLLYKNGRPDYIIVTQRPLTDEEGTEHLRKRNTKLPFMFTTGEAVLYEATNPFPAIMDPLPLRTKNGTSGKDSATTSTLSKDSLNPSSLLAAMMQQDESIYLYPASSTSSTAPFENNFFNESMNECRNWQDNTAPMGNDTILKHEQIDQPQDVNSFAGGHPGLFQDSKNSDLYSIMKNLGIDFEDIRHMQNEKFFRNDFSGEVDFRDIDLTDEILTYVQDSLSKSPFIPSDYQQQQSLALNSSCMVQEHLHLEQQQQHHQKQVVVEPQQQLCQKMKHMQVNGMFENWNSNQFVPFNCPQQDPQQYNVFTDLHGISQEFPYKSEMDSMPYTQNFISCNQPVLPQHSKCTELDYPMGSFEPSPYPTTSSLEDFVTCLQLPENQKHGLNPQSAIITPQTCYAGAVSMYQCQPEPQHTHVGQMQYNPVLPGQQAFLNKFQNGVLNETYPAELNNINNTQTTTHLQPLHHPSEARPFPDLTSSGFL
# CCAAT/enhancer-binding protein beta (Homo sapiens), sequence (P17676 whole entry, looked up): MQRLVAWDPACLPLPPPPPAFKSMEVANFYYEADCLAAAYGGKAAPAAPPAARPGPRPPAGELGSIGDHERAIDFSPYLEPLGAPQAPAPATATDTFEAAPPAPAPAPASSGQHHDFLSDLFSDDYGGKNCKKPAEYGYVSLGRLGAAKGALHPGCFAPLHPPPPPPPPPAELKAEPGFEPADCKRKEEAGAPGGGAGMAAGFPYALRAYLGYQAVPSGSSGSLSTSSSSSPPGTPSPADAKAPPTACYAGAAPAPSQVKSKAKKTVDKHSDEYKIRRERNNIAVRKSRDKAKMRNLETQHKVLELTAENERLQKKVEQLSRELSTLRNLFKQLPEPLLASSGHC
smiles,measurement,setting,value
CCCCOCC1CO1 (stereo unspecified),outcome,[1],inactive
same,outcome,[2],inactive
same,outcome,[3],inactive
same,outcome,[4],inactive
same,outcome,[5],inactive
same,outcome,[6],inactive
same,outcome,[7],inactive
same,outcome,[8],inactive
same,outcome,[9],inactive
O=C(O)C=CC(F)(C(F)(F)F)C(F)(F)F,outcome,[1],inactive
same,outcome,[2],inactive
same,outcome,[3],inactive
same,outcome,[4],inactive
same,outcome,[5],inactive
same,outcome,[6],inactive
same,outcome,[7],inactive
same,outcome,[8],inactive
same,outcome,[9],inactive
C=CC(=O)OCC(CC)(COC(=O)C=C)COC(=O)C=C,outcome,[1],inactive
same,AC50,[3],35.9 µM (active)
same,AC50,[4],113 µM (active)
same,outcome,[5],inactive
same,outcome,[6],inactive
same,outcome,[7],inactive
same,AC50,[8],100 µM (active)
same,AC50,[9],22 µM (active)
O=P(Oc1ccccc1)(Oc1ccccc1)Oc1ccccc1,outcome,[1],inactive
same,AC50,[2],13.5 µM (active)
same,outcome,[3],inactive
same,AC50,[4],52.6 µM (active)
same,outcome,[5],inactive
same,AC50,[6],54 µM (active)
same,outcome,[8],inactive
same,outcome,[9],inactive
CCC(C)(C)c1ccc(O)cc1,outcome,[1],inactive
same,outcome,[2],inactive
same,outcome,[3],inactive
same,AC50,[4],49.5 µM (active)
same,outcome,[5],inactive
same,outcome,[6],inactive
same,AC50,[8],52.4 µM (active)
same,outcome,[9],inactive
CC(Cl)CN(C)C (stereo unspecified),outcome,[1],inactive
same,outcome,[3],inactive
same,outcome,[4],inactive
same,outcome,[5],inactive
same,outcome,[6],inactive
same,outcome,[7],inactive
same,outcome,[8],inactive
same,outcome,[9],inactive
Nc1cc2c3c(c1)C(c1ccccc1)=N[C@@H](NC(=O)c1cccnc1)C(=O)N3CC2,AC50,[1],40.6 µM (active)
same,outcome,[2],inactive
same,outcome,[3],inactive
same,outcome,[4],inactive
same,AC50,[5],145 µM (active)
same,outcome,[6],inactive
same,outcome,[8],inactive
same,outcome,[9],inactive
CCOS(=O)(=O)OCC,outcome,[1],inactive
same,outcome,[2],inactive
same,outcome,[3],inactive
same,outcome,[4],inactive
same,outcome,[5],inactive
same,outcome,[6],inactive
same,outcome,[8],inactive
same,outcome,[9],inactive
